PubChem BioAssay (NCATS)
Results filed as inconclusive are left out. The source made the active and inactive calls. The call rests on the fitted dose curve; in most records, active means well fitted inhibition curve with a large enough effect; inconclusive means small, poorly fitted or top-dose-only effect; inactive means flat fitted curve, though single readings scatter.

Key:
Assay in all cases: qHTS profiling for inhibitors of Plasmodium falciparum proliferation (AID 504749); further: nearly all actives have a fitted effect of over 60% in size
Conditions in all cases: P. falciparum in erythrocytes, SYBR Green DNA, 72 h; series mostly up to 28.7 µM
[1] = test system: CP262
Summary of the method: (§1)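 Readout was DNA-dye fluorescence from lysed cultures, ex 485/em 535 nm. Parasitized red cells had grown 72 h with compound; data scaled between 0.29 uM artemisinin and DMSO wells and corrected using vehicle-only plates.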

[2] = test system: CP265
Summary of the method: as §1

[3] = test system: CP266
Summary of the method: as §1

[4] = test system: CP268
Summary of the method: as §1

[5] = test system: CP269
Summary of the method: as §1

[6] = test system: CP286
Summary of the method: as §1

[7] = test system: CP291
Summary of the method: as §1

[8] = test system: CP297
Summary of the method: as §1

[9] = test system: CP305
Summary of the method: as §1

[10] = test system: CP325
Summary of the method: as §1

[11] = test system: CP329
Summary of the method: as §1

[12] = test system: CP335
Summary of the method: as §1

[13] = test system: DFO2036
Summary of the method: as §1

[14] = test system: DIV14
Summary of the method: as §1

[15] = test system: DIV17
Summary of the method: as §1

[16] = test system: DIV30
Summary of the method: as §1

[17] = test system: Dd2
Summary of the method: as §1

[18] = test system: ECU
Summary of the method: as §1

[19] = test system: FAB9
Summary of the method: as §1

[20] = test system: GB4
Summary of the method: as §1

[21] = test system: HB3
Summary of the method: as §1

[22] = test system: ICS
Summary of the method: as §1

[23] = test system: JCK
Summary of the method: as §1

[24] = test system: N140
Summary of the method: as §1

[25] = test system: P93_24
Summary of the method: as §1

[26] = test system: P94_40
Summary of the method: as §1

[27] = test system: PAD
Summary of the method: as §1

[28] = test system: PC49
Summary of the method: as §1

[29] = test system: SC27B
Summary of the method: as §1

[30] = test system: TAB109
Summary of the method: as §1

[31] = test system: TAB113
Summary of the method: as §1

[32] = test system: TAB165
Summary of the method: as §1

Measured: Potency

C[C@@H]1O[C@@H](O[C@H]2C[C@@H](O)[C@@]3(CO)[C@H]4[C@H](O)C[C@]5(C)[C@@H](C6=CC(=O)OC6)CC[C@]5(O)[C@H]4CC[C@@]3(O)C2)[C@@H](O)[C@H](O)[C@H]1O
inactive: all assays above
